The supplement of paper PMC11732987, “Enantioselective OTUD7B fragment discovery through chemoproteomics screening and high-throughput optimisation” (Communications Chemistry, 2025)

Legend:
Experiment in all cases: log2 ratio of Biotin-Ahx-Ub-VS probe labelling (fragment/DMSO); higher = less target engagement (more negative = stronger competition), active = hit call of the paper (q ≤ 0.05, log2 ratio ≤ -1)
Settings in all cases: compound concentration: 200 uM; treatment time: 3 h
USP34 = USP34 (UniProt Q70CQ2)
Procedure, shortened: (§1)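 HEK293T lysate in Tris/CHAPS/IGEPAL buffer with protease inhibitors (495 µg per sample) was given fragment at 200 µM or vehicle for 3 h, in triplicate. It then received Biotin-Ahx-Ub-VS at 0.5 µM final for 1 h. Labelled DUBs were NeutrAvidin-enriched, digested with LysC and trypsin, and run by diaPASEF LC-MS/MS. Values are average log2 fragment/vehicle ratios by unpaired t-test on global-median-normalised Spectronaut quantities of proteins with ≥2 unique peptides.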

USP36 = molecular target: T1, USP36 (UniProt Q9P275)
T1 sequence (whole entry): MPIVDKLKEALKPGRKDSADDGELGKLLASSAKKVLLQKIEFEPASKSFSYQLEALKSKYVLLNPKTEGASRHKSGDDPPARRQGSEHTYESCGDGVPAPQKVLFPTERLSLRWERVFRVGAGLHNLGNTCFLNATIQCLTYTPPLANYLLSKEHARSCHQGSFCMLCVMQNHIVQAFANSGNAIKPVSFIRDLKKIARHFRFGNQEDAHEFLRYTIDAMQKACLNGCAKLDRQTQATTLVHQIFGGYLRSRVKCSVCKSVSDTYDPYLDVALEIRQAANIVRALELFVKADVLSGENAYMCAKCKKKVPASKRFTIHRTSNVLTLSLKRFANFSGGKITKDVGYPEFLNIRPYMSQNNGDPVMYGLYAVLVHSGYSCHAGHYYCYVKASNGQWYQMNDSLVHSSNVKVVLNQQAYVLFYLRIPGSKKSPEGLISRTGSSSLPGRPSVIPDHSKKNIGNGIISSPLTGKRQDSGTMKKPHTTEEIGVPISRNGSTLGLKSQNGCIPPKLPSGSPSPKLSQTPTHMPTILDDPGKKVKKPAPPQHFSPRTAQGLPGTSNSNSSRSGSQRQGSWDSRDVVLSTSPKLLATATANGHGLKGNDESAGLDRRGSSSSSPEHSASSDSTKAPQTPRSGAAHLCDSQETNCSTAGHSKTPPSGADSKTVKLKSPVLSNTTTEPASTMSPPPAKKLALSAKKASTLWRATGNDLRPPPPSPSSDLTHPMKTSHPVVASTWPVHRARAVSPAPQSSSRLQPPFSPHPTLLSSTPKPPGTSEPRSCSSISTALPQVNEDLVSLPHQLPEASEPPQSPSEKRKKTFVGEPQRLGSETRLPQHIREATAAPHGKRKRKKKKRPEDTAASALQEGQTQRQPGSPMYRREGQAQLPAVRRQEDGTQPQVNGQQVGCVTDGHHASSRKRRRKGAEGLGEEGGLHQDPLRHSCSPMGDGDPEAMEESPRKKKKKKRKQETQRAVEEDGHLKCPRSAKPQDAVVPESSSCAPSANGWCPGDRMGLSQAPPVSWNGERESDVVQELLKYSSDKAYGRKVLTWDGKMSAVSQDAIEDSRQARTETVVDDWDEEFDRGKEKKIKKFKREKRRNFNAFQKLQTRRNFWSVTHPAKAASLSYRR
Procedure, shortened: as §1

USP38 = molecular target: T2, USP38 (UniProt Q8NB14)
T2 sequence (whole entry): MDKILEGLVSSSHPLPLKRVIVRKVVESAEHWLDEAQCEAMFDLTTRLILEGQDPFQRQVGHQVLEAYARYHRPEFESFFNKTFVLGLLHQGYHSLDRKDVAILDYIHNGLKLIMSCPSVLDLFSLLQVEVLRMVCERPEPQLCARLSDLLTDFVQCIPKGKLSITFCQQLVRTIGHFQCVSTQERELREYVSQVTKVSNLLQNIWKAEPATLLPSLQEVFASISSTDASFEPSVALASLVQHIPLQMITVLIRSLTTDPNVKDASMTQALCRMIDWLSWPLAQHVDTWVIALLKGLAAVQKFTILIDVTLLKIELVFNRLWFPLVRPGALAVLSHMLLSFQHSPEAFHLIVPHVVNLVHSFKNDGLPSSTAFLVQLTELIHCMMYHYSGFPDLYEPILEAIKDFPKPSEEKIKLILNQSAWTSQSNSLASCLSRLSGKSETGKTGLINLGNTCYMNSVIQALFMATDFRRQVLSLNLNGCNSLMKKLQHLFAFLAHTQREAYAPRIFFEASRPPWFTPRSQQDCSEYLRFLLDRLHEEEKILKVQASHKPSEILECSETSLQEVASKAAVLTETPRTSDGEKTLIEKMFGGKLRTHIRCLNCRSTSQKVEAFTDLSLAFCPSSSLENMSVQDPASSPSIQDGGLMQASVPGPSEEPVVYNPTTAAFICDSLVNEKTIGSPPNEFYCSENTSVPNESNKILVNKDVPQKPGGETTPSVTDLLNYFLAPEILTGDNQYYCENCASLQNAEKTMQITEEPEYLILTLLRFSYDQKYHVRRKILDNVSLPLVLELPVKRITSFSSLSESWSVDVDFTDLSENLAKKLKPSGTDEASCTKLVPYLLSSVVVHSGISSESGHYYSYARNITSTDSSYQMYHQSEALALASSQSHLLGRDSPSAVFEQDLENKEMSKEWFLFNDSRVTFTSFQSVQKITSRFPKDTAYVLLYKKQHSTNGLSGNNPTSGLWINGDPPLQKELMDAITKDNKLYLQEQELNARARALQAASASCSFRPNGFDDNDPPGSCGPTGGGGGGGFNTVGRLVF
Procedure, shortened: as §1

USP39 = molecular target: T3, USP39 (UniProt Q53GS9)
T3 sequence (whole entry): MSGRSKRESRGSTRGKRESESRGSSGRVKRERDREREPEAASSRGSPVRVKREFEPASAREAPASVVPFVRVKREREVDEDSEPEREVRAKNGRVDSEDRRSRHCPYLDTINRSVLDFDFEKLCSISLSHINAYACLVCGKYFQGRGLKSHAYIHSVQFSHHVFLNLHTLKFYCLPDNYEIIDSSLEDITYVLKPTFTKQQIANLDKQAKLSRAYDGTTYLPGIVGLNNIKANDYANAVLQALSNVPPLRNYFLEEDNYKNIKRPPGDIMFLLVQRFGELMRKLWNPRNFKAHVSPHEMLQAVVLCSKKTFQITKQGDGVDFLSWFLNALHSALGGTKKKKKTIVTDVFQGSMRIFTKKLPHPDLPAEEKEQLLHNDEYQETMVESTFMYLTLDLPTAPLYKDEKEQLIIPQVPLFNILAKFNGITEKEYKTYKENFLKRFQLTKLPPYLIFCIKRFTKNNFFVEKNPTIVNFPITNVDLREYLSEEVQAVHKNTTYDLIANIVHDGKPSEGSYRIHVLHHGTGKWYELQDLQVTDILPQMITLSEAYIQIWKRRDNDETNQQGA
Procedure, shortened: as §1

USP4 = molecular target: T4, USP4 (UniProt Q13107)
T4 sequence (whole entry): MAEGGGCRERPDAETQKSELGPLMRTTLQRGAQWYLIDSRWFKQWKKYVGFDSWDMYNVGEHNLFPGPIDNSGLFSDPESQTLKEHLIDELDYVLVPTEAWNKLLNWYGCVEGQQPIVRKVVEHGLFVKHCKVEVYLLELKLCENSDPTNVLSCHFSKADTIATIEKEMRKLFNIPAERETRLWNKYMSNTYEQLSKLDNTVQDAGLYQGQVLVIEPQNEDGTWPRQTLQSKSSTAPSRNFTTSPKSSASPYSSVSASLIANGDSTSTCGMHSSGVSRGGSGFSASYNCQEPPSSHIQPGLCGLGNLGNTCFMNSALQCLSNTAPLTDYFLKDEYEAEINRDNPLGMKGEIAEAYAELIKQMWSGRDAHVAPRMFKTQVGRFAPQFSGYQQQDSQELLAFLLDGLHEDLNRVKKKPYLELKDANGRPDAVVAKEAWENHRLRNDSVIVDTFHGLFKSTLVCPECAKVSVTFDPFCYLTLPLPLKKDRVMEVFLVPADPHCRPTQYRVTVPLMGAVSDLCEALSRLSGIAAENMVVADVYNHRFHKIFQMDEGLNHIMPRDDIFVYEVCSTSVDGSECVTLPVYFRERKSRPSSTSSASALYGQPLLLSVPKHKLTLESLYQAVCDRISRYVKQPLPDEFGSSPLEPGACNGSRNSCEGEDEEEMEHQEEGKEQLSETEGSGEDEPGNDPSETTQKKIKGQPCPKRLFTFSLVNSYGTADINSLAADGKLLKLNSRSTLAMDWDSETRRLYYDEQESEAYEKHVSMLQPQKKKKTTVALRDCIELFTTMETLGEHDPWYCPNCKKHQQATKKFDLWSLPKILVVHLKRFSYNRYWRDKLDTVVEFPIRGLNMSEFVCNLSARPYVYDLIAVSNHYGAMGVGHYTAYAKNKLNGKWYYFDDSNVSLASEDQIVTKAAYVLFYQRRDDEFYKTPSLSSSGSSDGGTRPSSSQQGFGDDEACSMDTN
Procedure, shortened: as §1

Measured: log2 ratio of Biotin-Ahx-Ub-VS probe labelling

USP34, sequence (Q70CQ2 whole entry, the tested form may be a part): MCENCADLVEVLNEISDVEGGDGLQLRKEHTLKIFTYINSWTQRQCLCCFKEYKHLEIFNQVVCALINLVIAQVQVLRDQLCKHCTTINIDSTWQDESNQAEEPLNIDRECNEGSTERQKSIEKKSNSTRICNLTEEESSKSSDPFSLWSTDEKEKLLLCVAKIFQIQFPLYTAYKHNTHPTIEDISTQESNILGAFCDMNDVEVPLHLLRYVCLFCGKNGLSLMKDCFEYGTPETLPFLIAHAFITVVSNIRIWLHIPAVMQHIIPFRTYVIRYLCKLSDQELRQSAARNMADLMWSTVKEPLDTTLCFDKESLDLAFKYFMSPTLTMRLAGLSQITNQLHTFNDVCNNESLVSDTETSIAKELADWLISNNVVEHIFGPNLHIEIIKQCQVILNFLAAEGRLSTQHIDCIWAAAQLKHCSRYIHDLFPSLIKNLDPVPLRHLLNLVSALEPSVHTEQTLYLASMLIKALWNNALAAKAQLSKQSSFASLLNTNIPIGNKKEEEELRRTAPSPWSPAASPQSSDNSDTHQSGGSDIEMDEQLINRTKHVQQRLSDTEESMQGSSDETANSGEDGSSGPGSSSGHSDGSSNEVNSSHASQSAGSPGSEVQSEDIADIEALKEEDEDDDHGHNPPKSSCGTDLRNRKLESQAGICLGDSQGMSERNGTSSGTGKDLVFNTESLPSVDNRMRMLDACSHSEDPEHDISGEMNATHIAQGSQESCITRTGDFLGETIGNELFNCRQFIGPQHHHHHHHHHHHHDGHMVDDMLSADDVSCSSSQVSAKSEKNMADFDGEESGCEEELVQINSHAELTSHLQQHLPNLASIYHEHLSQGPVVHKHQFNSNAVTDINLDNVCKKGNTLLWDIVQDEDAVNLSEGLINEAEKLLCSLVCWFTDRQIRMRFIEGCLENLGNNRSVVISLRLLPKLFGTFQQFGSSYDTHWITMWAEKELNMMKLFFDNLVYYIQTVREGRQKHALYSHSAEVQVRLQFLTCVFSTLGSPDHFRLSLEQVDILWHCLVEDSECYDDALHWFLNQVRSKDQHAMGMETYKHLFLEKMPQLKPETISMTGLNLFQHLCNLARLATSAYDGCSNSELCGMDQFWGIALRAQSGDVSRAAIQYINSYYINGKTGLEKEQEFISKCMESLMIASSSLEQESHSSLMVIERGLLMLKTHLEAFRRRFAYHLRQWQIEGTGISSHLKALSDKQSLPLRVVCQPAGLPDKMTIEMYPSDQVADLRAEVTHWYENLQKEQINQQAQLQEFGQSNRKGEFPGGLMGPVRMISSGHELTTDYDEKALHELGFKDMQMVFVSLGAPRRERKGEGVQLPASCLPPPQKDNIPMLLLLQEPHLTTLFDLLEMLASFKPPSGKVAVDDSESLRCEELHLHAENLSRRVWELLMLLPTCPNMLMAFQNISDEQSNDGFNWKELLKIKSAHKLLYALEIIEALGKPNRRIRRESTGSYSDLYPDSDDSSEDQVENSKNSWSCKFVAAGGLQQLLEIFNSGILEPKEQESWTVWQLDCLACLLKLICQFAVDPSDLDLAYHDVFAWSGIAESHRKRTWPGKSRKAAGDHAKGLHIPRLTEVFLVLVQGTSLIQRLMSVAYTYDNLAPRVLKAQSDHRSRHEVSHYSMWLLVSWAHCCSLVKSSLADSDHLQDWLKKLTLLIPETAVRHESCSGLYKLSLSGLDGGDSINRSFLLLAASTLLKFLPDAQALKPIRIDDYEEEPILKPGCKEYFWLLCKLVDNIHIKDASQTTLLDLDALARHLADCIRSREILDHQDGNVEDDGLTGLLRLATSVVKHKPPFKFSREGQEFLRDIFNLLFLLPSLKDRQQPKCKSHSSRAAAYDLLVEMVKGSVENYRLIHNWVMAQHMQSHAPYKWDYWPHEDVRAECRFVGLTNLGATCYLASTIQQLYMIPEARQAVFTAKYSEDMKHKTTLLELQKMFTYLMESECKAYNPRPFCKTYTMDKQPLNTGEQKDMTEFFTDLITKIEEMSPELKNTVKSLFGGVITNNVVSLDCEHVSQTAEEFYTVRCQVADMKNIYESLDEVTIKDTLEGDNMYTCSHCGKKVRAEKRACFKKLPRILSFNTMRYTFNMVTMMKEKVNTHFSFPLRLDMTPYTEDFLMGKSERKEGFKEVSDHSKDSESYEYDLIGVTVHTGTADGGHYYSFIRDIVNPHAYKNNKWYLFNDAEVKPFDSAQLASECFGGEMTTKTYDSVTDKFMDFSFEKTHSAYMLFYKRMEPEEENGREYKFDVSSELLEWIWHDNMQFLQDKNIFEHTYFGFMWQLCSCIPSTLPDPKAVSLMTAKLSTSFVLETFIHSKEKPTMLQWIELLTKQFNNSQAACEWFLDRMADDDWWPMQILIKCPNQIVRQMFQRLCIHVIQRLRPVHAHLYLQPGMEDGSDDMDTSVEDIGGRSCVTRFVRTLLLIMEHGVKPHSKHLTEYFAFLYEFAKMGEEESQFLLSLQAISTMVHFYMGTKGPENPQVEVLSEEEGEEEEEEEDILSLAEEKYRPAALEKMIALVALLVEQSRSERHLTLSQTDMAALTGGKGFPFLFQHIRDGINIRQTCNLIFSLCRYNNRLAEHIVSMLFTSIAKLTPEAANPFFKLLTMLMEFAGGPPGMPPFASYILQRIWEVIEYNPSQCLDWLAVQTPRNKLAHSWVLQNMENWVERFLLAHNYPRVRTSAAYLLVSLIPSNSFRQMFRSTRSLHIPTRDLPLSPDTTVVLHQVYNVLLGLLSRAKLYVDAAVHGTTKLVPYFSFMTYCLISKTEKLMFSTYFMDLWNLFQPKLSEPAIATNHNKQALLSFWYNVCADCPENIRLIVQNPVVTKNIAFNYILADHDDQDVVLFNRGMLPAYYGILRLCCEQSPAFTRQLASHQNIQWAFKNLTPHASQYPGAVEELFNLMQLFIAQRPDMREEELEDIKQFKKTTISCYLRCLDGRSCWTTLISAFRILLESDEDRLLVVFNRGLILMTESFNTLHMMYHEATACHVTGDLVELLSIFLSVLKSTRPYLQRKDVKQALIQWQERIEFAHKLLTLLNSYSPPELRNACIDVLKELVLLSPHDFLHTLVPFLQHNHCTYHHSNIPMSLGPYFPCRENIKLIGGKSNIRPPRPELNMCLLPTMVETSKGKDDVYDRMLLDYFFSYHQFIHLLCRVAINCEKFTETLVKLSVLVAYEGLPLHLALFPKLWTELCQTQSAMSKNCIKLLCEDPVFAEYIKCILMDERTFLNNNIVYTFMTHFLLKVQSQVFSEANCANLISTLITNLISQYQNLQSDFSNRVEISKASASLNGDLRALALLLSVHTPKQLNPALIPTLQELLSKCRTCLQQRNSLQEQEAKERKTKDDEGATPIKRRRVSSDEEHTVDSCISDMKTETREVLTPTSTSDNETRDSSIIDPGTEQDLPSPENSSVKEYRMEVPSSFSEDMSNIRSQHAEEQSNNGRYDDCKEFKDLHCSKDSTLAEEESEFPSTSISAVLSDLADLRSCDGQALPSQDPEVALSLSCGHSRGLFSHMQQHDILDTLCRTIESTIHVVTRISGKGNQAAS

CC1Cc2ccccc2N1C(=O)CCl (stereo not given)
inactive: USP34 -0.159 | USP36 0.0162 | USP38 -0.00784 | USP39 -0.0124 | USP4 -0.603
